According to PubChem BioAssay (NCI):
About 79,000 compounds went through this panel and 15% of them were active in at least one assay; those are over-represented in the sample as a whole. Values without a mark were called inactive. Calls of active or inactive are those of the source. Cut-off read from the data, not from the text of the source: active = growth inhibition above about 70%; inactive = the rest.

What was measured:
[1] = NCI Yeast Anticancer Drug Screen. Data for the rad50 strain (AID 155);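 note: 0% = growth of vehicle-only cultures of the same strain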; conditions: S. cerevisiae rad50 strain growth inhibition, hits give high values; at 50.0 µM unless noted
How it was run: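 Cells are treated with compound, grown, and their growth is then scored against vehicle-only cultures of the same repair-deficient yeast strain.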

[2] = NCI Yeast Anticancer Drug Screen. Data for the mec2-1 strain (AID 157); conditions: S. cerevisiae mec2-1 strain, hits give high values; at 50.0 µM unless noted
How it was run: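 Vehicle-treated cultures served as reference for growth inhibition of compound-exposed mec2-1 yeast.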

[3] = NCI Yeast Anticancer Drug Screen. Data for the sgs1 mgt1 strain (AID 161);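 note: 0% = growth of cultures given vehicle only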; conditions: S. cerevisiae sgs1 mgt1 strain, hits give high values; at 50.0 µM unless noted
How it was run: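 Read-out: growth inhibition vs vehicle controls. Cells: mutant yeast strain deficient in DNA damage repair.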

[4] = NCI Yeast Anticancer Drug Screen. Data for the cln2 rad14 strain (AID 165);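 note: 0% = growth equal to vehicle treated cultures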; conditions: S. cerevisiae cln2 rad14 strain, hits give high values; at 50.0 µM unless noted
How it was run: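 Each compound was tested on cln2 rad14 yeast. Inhibition of growth was calculated against vehicle-exposed controls.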

[5] = NCI Yeast Anticancer Drug Screen. Data for the bub3 strain (AID 167); conditions: S. cerevisiae bub3 mutant strain, hits give high values; at 50.0 µM unless noted
How it was run: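 Part of a panel of yeast mutants defective in DNA damage repair or cell cycle regulation. Each strain is grown with compound, and inhibition is calculated relative to solvent-treated cultures.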

[6] = NCI Yeast Anticancer Drug Screen. Data for the mlh1 rad18 strain (AID 175); conditions: S. cerevisiae mlh1 rad18 strain growth inhibition, hits give high values; at 50.0 µM unless noted
How it was run: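 Vehicle-treated cultures served as the reference for growth inhibition in a yeast strain carrying DNA damage repair alterations exposed to each compound.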

SMILES | growth inhibition [1] | growth inhibition [2] | growth inhibition [3] | growth inhibition [4] | growth inhibition [5] | growth inhibition [6]
CCC(C)C(C#N)(CCN(CC)CC)c1ccccc1 (centres undefined) | 15.2% | 12.6% | 28.4% | 7.3% | 32.9% | 14.5%
O=C(NCCCl)Nc1c(Cl)cccc1Cl | -4.6% | 14.3% | 6% | -18.6% | 1.8% | -4.2%
CCCCC(OC(=O)c1ccccc1)c1cc(OC(=O)c2ccccc2)c2c(c1OC(=O)c1ccccc1)CC(C)=C(C)C2 (centres undefined) | 84% (active) | 49.6% | 99% (active) | 53.4% | 48.2% | 56.2%
O=C(OC1OCC(OCc2ccccc2)C(OCc2ccccc2)C1OCc1ccccc1)c1ccccc1 (centres undefined) | 22.6% | -21.5% | -3.9% | -24.3% | -4.2% | -9.15%
O=C1NCC2(CCN(CCCC3(c4ccc(F)cc4)OCCO3)CC2)N1c1ccccc1 | -14.1% | -0.05% | -1.55% | 1.4% | 6.4% | 1.55%
COC(=O)/C(C#N)=N/O | 16.6% | -39.1% | -22.8% | 8.4% | -7.7% | -21.6%
CCN(CCO)c1cccc(C)c1 | -12.2% | -19.1% | -12.5% | 1.6% | -17.4% | -7.2%
CCOC(=O)C12CCCC1(O)N(NC(N)=O)C(C)=C2C(=O)OC (centres undefined) | 10.2% | -5.1% | 3.05% | -69.1% | -11.9% | 6.2%
FC(F)(F)c1cc(NC(=S)SCc2ccc3c(c2)OCO3)ccc1Cl | 73.5% (active) | 63.9% | 73.3% (active) | 38.5% | 59.2% | 84% (active)
COc1ccc(C2(OC)Oc3cc(OC)ccc3-c3nc4ccccc4nc32)cc1 (centres undefined) | 23.4% | 1.25% | -4.15% | 11.6% | 4.3% | 0.4%
C=C(c1ccccc1)C1ON(C)CCc2cc(OC)c(OC)cc21 (centres undefined) | 3.65% | 15.4% | 14.3% | 5.85% | 33.6% | 5.45%
N#CC(C#N)N=O (tested in a mixture with another compound) | -4.1% | -15.3% | -15.2% | -19.7% | -6.9% | -6.25%
CC(C)(C)C(C)(C)SSC(C)(C)C(C)(C)C | 6.05% | 12.4% | 18.8% | 7.4% | 15.7% | 25.5%
C/C(=N\O)C(=O)c1ccc(C)cc1 | -0.05% | -12.7% | 2.2% | -30.6% | -22.7% | -8.7%
Cc1ccc(C)n1-n1c(Cc2ccccc2)n[nH]c1=O | -21.8% | -19.3% | -15.1% | 2.75% | -31.8% | -12.7%
O=C1c2cccc3c([N+](=O)[O-])ccc(c23)C(=O)N1Cc1cccnc1 | 99.3% (active) | 99.7% (active) | 99.5% (active) | 99.3% (active) | 99.3% (active) | 99.4% (active)
CCCOC(=O)N(C)c1ccccc1 | 17.8% | -10.3% | 2.95% | -32.3% | -22.6% | -2.1%
Cc1ccccc1C(=O)C[n+]1ccccc1C | -11.8% | 15.5% | -5.7% | -21.6% | 4.1% | 8.3%
CC1CN=C(N(C(=O)Nc2ccccc2)C2CCCCC2)S1 (centres undefined) | -43.1% | -8.9% | -60.1% | 5.35% | -4.3% | -20%
